Assay results taken from PubChem BioAssay.
Activity calls are given as the source filed them.

Key:
[1] = system: PRMT1 (protein arginine N-methyltransferase 1); experiment: small molecules binding arginine methyltransferase PRMT1 – biochemical, small-molecule microarray, 635 nm fluorescence, primary screen (AID 1088); conditions: higher = more signal;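 further: binding of Prmt1 protein to compounds spotted on small-molecule microarray slides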
[2] = growth effects on S. cerevisiae YJM789 – YJM789 clinical isolate, OD600, 24 h, basal, primary screen (AID 1089); conditions: higher = more signal, called active from +8 up or from −8 down;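 further: growth of clinical yeast isolate S. cerevisiae YJM 789 seeded 1000 cells per well; test concentration not given here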
[3] = S. pombe growth modifiers, basal conditions – strain 972, OD600, 24 h, no modulator, primary screen (AID 1090);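 further: basal condition with compound alone and no growth modifier present; test concentration not given here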; conditions: S. pombe 972 growth, higher = more signal, called active from +8 up or from −8 down
[4] = budding yeast growth modifiers under rapamycin – strain BY4716, OD600, 96 h, primary screen (AID 1091); further: test concentration not given here; conditions: S. cerevisiae BY4716 + rapamycin, higher = more signal, called active from +8 up or from −8 down
[5] = target: Torsin-1A-interacting protein 2 (Homo sapiens) (UniProt Q8NFQ8); experiment: small molecules binding lysate-expressed LULL1 – cell lysate, human LULL1 lysate, 635/667 nm fluorescence, primary screen (AID 1092); conditions: small-molecule microarray, hLULL1 lysate binding, 635 nm fluorescence; higher = more signal;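 further: probe is lysate of COS7 cells overexpressing human LULL1; score merges per-feature 667 nm fluorescence with signal-to-noise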
Torsin-1A-interacting protein 2 (Homo sapiens), sequence (Q8NFQ8 whole entry, looked up): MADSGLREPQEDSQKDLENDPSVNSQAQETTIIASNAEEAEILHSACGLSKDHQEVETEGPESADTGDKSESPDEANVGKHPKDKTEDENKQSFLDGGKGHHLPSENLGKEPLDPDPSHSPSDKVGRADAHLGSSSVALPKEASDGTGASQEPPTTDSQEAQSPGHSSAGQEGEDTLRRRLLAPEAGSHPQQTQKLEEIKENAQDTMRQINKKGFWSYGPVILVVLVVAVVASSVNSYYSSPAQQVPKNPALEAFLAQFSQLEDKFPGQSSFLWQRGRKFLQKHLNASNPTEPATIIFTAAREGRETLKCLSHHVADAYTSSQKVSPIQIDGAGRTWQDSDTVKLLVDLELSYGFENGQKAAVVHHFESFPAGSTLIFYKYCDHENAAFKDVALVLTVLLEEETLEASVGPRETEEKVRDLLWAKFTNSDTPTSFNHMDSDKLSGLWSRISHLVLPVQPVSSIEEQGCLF

[6] = optical density change of DRC41 E. coli – strain DRC41, OD650, 24 h, E. coli filamentation project, primary screen (AID 1093);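 further: MC1000 strain lacking acrAB efflux and sulA so SOS filamentation is blocked; test concentration not given here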; conditions: E. coli DRC41 growth, higher = more signal, called active from +8 up or from −8 down
[7] = probe aLefty2 binding to arrayed compounds – biochemical, biotinylated probe, 635/667 nm fluorescence, primary screen (AID 1094); conditions: small-molecule microarray, higher = more signal;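 further: score merges spot fluorescence near 667 nm with spot signal-to-noise ratio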
[8] = system: Noggin (protein binding on small-molecule microarray); experiment: small molecules binding Noggin protein – biochemical, 635/667 nm fluorescence, primary screen (AID 1095); conditions: 635 nm fluorescence, higher = more signal;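 further: score merges 667 nm feature fluorescence with signal to noise over triplicate slides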
[9] = target: Neurogenic locus notch homolog protein 3 (Homo sapiens) (UniProt Q9UM47); experiment: small molecules binding NOTCH3 protein – biochemical, 635/667 nm fluorescence, primary screen (AID 1096); conditions: small-molecule microarray, 635 nm fluorescence, higher = more signal
Neurogenic locus notch homolog protein 3 (Homo sapiens), sequence (Q9UM47 whole entry, looked up): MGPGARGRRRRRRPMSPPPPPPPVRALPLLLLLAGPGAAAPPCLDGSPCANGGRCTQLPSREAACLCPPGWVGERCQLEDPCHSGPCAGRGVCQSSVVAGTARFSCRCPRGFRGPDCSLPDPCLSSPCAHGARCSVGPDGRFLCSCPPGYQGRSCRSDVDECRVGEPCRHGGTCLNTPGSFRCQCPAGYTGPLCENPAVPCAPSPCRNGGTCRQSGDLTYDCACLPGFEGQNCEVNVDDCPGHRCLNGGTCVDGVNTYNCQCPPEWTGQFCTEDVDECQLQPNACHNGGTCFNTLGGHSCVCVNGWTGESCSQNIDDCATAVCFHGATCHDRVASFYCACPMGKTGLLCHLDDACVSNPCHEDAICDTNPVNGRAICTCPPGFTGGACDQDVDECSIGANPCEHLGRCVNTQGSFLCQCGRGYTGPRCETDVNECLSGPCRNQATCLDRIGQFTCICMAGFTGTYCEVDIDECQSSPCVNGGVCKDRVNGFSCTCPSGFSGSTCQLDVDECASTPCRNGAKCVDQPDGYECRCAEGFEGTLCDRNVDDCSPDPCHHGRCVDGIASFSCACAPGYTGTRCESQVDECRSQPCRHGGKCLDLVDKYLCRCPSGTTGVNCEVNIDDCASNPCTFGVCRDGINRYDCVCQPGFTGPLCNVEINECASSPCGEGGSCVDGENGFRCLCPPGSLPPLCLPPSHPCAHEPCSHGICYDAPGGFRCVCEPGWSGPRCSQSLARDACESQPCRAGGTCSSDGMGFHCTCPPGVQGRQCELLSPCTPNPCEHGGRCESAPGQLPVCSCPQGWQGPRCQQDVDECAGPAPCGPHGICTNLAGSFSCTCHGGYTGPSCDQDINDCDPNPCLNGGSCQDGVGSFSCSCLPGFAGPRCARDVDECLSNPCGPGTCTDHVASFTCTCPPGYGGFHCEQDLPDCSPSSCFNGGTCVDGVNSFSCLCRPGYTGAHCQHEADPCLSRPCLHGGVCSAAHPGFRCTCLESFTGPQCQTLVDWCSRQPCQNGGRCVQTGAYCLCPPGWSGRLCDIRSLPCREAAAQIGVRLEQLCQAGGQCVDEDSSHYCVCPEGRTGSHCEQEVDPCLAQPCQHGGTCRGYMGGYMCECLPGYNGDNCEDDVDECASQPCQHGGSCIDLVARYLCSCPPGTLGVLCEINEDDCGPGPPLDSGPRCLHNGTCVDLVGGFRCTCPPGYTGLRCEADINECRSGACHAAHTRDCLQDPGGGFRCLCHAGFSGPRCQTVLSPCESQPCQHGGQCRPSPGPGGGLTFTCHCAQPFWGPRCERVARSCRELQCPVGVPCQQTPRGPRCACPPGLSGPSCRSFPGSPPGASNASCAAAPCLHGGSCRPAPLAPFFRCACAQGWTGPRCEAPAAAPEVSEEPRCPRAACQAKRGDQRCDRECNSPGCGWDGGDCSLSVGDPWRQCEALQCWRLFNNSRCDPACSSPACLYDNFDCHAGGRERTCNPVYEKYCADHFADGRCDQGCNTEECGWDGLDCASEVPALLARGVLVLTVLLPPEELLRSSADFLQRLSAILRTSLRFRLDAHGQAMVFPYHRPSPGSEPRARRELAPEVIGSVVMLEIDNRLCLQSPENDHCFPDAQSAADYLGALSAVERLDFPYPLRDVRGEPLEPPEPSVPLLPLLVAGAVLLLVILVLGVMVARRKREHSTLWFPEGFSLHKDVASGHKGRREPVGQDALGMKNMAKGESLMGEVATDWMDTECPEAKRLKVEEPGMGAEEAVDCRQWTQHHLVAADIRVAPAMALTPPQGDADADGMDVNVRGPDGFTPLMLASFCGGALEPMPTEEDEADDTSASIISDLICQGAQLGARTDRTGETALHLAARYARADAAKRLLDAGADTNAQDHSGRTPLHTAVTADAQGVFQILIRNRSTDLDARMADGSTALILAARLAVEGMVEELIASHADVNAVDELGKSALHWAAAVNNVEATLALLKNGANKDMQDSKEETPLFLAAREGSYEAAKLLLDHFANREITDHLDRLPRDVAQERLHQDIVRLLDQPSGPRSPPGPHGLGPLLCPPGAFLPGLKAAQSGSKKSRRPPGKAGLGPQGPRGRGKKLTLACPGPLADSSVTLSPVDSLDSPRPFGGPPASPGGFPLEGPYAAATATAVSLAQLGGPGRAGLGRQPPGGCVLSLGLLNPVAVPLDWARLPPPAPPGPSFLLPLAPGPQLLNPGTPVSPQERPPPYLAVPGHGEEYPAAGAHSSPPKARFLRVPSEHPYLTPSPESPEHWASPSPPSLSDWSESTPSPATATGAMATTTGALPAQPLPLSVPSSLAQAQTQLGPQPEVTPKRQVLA

[10] = probe aEGFR binding to arrayed compounds – biochemical, biotinylated probe, 635/667 nm fluorescence, primary screen (AID 1097); conditions: small-molecule microarray, higher = more signal;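 further: probe is a biotinylated anti-EGFR antibody binding compounds printed on slides; score combines fluorescence near 667 nm and signal to noise of each spot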
[11] = system: Plasmodium falciparum Sir2 (PF13_0152, Sir2A); experiment: Plasmodium falciparum Sir2A binding compounds – biochemical, small-molecule microarray, 635 nm fluorescence, primary screen (AID 1098); conditions: fluorescence 635 nm, higher = more signal;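 further: score merges spot fluorescence intensity with its signal-to-noise ratio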
[12] = probe aDKK1 binding to arrayed compounds – biochemical, biotinylated probe, 635/667 nm fluorescence, primary screen (AID 1099); conditions: small-molecule microarray, higher = more signal;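 further: score merges 667nm spot fluorescence with signal to noise across triplicate slides; reference of the scale not given here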
[13] = probe aCHRDL2 binding to arrayed compounds – biochemical, biotinylated probe, 635/667 nm fluorescence, primary screen (AID 1100); conditions: small-molecule microarray, higher = more signal
[14] = change in splice reporter luminescence, either direction, cell-based, HEK293, spliceosome inhibition project, primary screen (AID 1101); conditions: HEK293 splicing luciferase reporter, 24 h, higher = more signal, called active from +8 up or from −8 down;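 further: HEK293 cells carrying a splicing-competent luciferase reporter gene; test concentration not given here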
[15] = target: Fibroblast growth factor 10 (Homo sapiens) (UniProt O15520); experiment: compounds binding fibroblast growth factor 10 – biochemical, small-molecule microarray, 635 nm fluorescence, primary screen (AID 1102); conditions: FGF10 binding, fluorescence 635 nm, higher = more signal
Fibroblast growth factor 10 (Homo sapiens), sequence (O15520 whole entry, looked up): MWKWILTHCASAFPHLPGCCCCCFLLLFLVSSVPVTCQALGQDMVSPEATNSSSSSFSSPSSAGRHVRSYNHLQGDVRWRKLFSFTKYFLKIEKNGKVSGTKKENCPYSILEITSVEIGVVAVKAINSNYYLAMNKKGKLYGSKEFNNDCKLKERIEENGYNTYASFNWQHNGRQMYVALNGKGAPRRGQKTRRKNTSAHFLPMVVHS

[16] = system: glycogen synthase kinase-3 (GSK3A per assay name; protocol says GSK3B); experiment: compounds binding glycogen synthase kinase-3 – biochemical, small-molecule microarray, 635 nm fluorescence, GSK3A, primary screen (AID 1103); conditions: fluorescence 635 nm, higher = more signal; further: the record names both GSK3A and GSK3B
[17] = target: Epidermal growth factor receptor (Homo sapiens) (UniProt P00533); experiment: compounds binding epidermal growth factor receptor – biochemical, small-molecule microarray, 635 nm fluorescence, primary screen (AID 1104); conditions: EGFR binding, higher = more signal;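 further: score merges 667 nm emission intensity with spot signal to noise over triplicate slides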
Epidermal growth factor receptor (Homo sapiens), sequence (P00533 whole entry, looked up): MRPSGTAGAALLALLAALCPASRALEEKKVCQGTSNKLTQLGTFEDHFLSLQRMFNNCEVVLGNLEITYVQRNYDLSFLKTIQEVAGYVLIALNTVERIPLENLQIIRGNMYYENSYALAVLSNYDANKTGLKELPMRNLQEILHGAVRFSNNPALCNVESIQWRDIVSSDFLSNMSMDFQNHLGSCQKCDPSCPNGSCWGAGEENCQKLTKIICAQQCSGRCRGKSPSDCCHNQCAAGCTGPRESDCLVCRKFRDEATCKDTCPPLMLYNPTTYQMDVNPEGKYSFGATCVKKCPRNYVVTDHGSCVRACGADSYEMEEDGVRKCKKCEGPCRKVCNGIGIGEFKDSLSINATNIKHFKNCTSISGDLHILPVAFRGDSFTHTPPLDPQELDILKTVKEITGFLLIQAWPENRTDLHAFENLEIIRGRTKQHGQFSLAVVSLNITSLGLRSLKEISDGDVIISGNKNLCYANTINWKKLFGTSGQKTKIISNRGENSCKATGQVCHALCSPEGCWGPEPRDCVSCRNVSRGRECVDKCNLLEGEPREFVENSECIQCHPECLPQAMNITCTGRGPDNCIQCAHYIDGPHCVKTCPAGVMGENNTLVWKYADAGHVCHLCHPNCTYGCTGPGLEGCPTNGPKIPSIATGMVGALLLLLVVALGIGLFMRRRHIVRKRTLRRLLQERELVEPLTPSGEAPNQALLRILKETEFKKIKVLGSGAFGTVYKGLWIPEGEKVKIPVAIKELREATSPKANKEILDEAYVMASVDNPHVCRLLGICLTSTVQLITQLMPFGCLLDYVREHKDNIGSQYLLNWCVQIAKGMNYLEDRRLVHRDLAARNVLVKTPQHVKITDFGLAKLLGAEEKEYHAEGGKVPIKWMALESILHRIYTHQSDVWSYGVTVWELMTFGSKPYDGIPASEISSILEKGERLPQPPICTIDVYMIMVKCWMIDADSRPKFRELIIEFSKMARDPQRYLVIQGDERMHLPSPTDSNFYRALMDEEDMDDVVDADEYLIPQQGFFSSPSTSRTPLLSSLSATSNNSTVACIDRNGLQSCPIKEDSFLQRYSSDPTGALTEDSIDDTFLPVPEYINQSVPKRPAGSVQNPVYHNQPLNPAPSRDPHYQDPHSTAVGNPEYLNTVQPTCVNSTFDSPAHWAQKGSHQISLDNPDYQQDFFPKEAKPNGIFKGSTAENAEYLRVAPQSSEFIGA

[18] = target: Follistatin-related protein 3 (Homo sapiens) (UniProt O95633); experiment: compounds binding follistatin-related protein 3 – biochemical, small-molecule microarray, 635 nm fluorescence, primary screen (AID 1105); conditions: FSTL3 binding, higher = more signal;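 further: score merges emission near 667 nm and signal to noise per printed spot across three slides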
Follistatin-related protein 3 (Homo sapiens), sequence (O95633 whole entry, looked up): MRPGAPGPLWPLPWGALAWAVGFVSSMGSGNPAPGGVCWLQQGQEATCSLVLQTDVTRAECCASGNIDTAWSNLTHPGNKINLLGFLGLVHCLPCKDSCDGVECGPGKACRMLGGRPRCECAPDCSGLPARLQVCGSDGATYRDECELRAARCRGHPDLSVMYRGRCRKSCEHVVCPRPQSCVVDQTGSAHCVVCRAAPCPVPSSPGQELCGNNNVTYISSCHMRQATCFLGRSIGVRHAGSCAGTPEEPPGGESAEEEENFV

[19] = target: Dickkopf-related protein 1 (Homo sapiens) (UniProt O94907); experiment: small molecules binding DKK1 protein – biochemical, small-molecule microarray, 635 nm fluorescence scan, primary screen (AID 1106); conditions: higher = more signal;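 further: score merges emission near 667 nm with signal to noise over three replicate slides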
Dickkopf-related protein 1 (Homo sapiens), sequence (O94907 whole entry, looked up): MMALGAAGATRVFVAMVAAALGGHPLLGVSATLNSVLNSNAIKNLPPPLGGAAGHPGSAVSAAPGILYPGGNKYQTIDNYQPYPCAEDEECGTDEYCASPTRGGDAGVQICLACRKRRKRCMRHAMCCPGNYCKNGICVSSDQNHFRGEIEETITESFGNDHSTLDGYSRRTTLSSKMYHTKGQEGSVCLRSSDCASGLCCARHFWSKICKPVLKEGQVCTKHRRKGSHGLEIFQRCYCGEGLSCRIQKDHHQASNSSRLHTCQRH

[20] = system: Inhibin beta A chain (activin A); experiment: small molecules binding activin A – biochemical, small-molecule microarray, 635 nm fluorescence scan, primary screen (AID 1107); conditions: INHBA, higher = more signal;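 further: mouse activin A protein probed at 4.33 µg/mL on printed slides; score merges bound-protein fluorescence near 667 nm with spot signal-to-noise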

Row | SMILES | composite z-score [1] | z-score [2] | z-score [3] | z-score [4] | composite z-score [5] | z-score [6] | composite z-score [7] | composite z-score [8] | composite z-score [9] | composite z-score [10] | composite z-score [11] | composite z-score [12] | composite z-score [13] | z-score [14] | composite z-score [15] | composite z-score [16] | composite z-score [17] | composite z-score [18] | composite z-score [19] | composite z-score [20]
1 | CO[C@H]1O[C@H](CO)[C@@H](OC(=O)CCc2ccccc2)[C@H](OC(=O)c2cc3ccccc3[nH]2)[C@H]1OC(=O)c1cc2ccccc2[nH]1 | 1.38 | -0.583 (inactive) | -0.0932 (inactive) | 20 (active) | 2.74 | 1.5 (inactive) | -0.0468 | 0.565 | 1.07 | -0.0662 | 0.757 | -0.118 | -0.0052 | -0.766 (inactive) | 1.27 | 0.828 | 0.543 | 0.847 | 0.777 | -0.108
2 | C=C/C=C/[C@@H]1C(=C)CN([C@@H](Cc2ccccc2)C(=O)OC)[C@H]1[C@@H](O)Cc1ccccc1 | 1.44 | -0.03 (inactive) | -1.63 (inactive) | 0.415 (inactive) | 1.57 | 0.85 (inactive) | -0.0975 | 0.0905 | 0.731 | -0.0228 | 0.742 | -0.369 | -0.186 | 0.844 (inactive) | 0.716 | 0.754 | -0.08 | 0.509 | 0.473 | 1.2
3 | O=C1NC(=O)C2C1C=CC(C(O)c1ccccn1)N2Nc1ccc(Cl)cc1Cl (stereo not given) | 0.195 | -1.09 (inactive) | 0.154 (inactive) | -0.458 (inactive) | 3.35 | -0.402 (inactive) | 0.091 | -0.291 | 0.259 | -0.0271 | 0.827 | 0.315 | 0.717 | 1.54 (inactive) | 0.0551 | -0.0767 | 0.107 | -0.196 | -0.35 | 0.386
4 | CN1C(=O)C2C=CC(C(O)c3ccc(I)cc3)N(Nc3ccccc3)C2C1=O (stereo not given) | 1.27 | -0.228 (inactive) | -0.504 (inactive) | 0.768 (inactive) | 2.99 | -1.78 (inactive) | 0.107 | -0.111 | 1.09 | 0.0778 | 1.23 | 0.158 | 0.926 | 0.623 (inactive) | 1.16 | 0.995 | 0.271 | 1.31 | -0.158 | 0.966
5 | COC(=O)[C@@]1(Cc2ccc(OC)cc2)[C@H]2c3cc(C(=O)N4CCCC4)n(Cc4ccc(S(C)(=O)=O)cc4)c3C[C@H]2CN1C(=O)c1ccccc1 | -0.42 | -0.288 (inactive) | 0.868 (inactive) | 1.16 (inactive) | 3 | -0.247 (inactive) | 0.205 | 0.419 | 1.02 | 0.297 | 0.645 | 0.807 | 1.29 | 0.699 (inactive) | 0.508 | 0.401 | 0.348 | -0.0139 | -0.802 | 0.881
6 | COC(=O)C(CC#Cc1ccc2c(c1)[C@]1(C(=O)N2)[C@H](C(=O)Nc2nc3ccccc3s2)[C@H]2C(=O)O[C@H](c3ccccc3)[C@H](c3ccccc3)N2[C@@H]1c1ccc(OCCO)cc1)C(=O)OC | 1.55 | -0.442 (inactive) | -0.144 (inactive) | 1.37 (inactive) | 3.18 | 2.96 (inactive) | 0.0973 | 1.59 | 1.08 | 0.0766 | 0.912 | 0.277 | 0.575 | -1.25 (inactive) | 1.15 | 1.21 | 0.468 | 1.19 | 0.344 | 0.519
7 | COc1cc(NN2C(C(O)c3cc(OC)c(OC)c(OC)c3)C=CC3C(=O)N(c4ccccc4)C(=O)C32)cc(OC)c1OC (stereo not given) | 1.51 | 0.613 (inactive) | 0.712 (inactive) | 0.219 (inactive) | 2.93 | -1.94 (inactive) | 0.688 | 1.34 | 1.02 | 0.139 | 0.815 | 0.981 | 0.561 | 0.269 (inactive) | 1.26 | 1.3 | 0.165 | 1.1 | 0.101 | 0.759
